ELG1 repair inh: qHTS screen for small molecules that inhibit ELG1-dependent DNA repair in human embryonic kidney (HEK293T) cells expressing luciferase-tagged ELG1 | HEK293T ELG1-luciferase reporter, luminescence, 16 h; DNA damage induced by 5-fluorouridine | Potency, µM (series often up to 46.1 µM), without a hit: at the highest dose activity change, negative = inhibition, most hits filed as inhibitors | 2.3% of 330,000 active | AID 504467, 2011; further: on the % scale 0 is the no-effect control and ±100 the full control effect; nearly all actives have a fitted effect of over 55% in size
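5-Fluorouridine DNA damage + compound/DMSO, 2,000 cells/well, 16 h, 37 °C/5% CO2. ONE-Glo, 30 min RT, luminescence. Readout = decrease in reporter signal.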
Rab9 promoter act: qHTS Assay for Rab9 Promoter Activators; Huh7 Rab9 promoter-luciferase reporter, luminescence, 24 h; Potency, µM (titrated, usually from 9.22 µM), for the others: at the highest dose activation, negative = inhibition, hits mostly activators; 2.8% of 320,000 active; further: % of control where 0% means no effect; nearly all actives have a fitted effect of over 60% in size
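Luciferase signal after 10 min detection reagent at ambient indicates Rab9 promoter upregulation; stably transfected Huh7 cells were treated 24 h with compound in DMSO at 37 °C, 5% CO2.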
SMN2 splice up: qHTS Assay for Enhancers of SMN2 Splice Variant Expression; HEK293 SMN2-luciferase splicing reporter, luminescence, 30-36 h; Potency, µM (doses to about 46.1 µM), for inactives: top-dose activity change, positive = activation, most hits filed as activators; 2.8% of 210,000 active; further: % of control where 0% means no effect; nearly all actives have a fitted effect of over 55% in size
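HEK293 cells carry an SMN2 […]–luciferase reporter in which exon 7 inclusion puts luciferase in frame. Cells were plated 10-12 h before compound addition, then incubated 30-36 h at 37C. ONE-Glo luminescence was read; sodium butyrate at 4.5 mM final served as control.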
ELG1 genotox: qHTS screen for small molecules that induce genotoxicity in human embryonic kidney (HEK293T) cells expressing luciferase-tagged ELG1; Potency, µM (series often up to 46 µM), inactives show at the top dose activity change, positive = activation, hits mostly activators; HEK293T ELG1-luciferase reporter, luminescence, 16 h; 1.3% of 330,000 active; further: % of control where 0% means no effect; nearly all actives have a fitted effect of over 60% in size
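After overnight (16 hr) compound treatment at 37 °C, ELG1-luciferase HEK293T cells were lysed with ONE-Glo; luminescence quantified 30 min later at room temperature.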
FLuc modulator: qHTS profiling assay for firefly luciferase inhibitor/activator using purifed enzyme and Km concentrations of substrates (counterscreen for miR-21 project) | Luciferin 4-monooxygenase (Photinus pyralis), P08659 | purified FLuc, Km substrates, luminescence inhibition | Potency, µM (series often up to 57.5 µM), inactives show at the highest dose activity change, negative = inhibition, most hits filed as inhibitors | 6.9% of 360,000 active | AID 588342, 2011;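 further: plate controls were vehicle for no effect and reference inhibitor for full effect; nearly all actives have a fitted effect of over 55% in size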
Target sequence (P08659 whole entry, looked up): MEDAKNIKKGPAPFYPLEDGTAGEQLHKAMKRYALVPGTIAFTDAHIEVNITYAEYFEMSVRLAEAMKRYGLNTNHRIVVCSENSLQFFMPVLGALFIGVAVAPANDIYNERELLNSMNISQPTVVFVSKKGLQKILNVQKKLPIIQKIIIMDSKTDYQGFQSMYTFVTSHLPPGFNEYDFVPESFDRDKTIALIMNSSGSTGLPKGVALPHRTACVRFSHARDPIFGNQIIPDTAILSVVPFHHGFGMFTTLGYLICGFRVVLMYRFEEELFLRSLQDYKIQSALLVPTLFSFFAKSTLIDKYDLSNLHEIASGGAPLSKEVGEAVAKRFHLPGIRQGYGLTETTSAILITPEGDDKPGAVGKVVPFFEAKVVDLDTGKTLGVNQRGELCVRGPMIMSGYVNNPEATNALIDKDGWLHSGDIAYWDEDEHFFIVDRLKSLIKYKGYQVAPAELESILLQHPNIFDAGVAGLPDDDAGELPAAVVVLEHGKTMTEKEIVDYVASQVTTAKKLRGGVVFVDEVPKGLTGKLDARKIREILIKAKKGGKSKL
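Purified P. pyralis luciferase, 10 nM final, with Km-level 10 uM D-luciferin and 10 uM ATP in 50 mM Tris acetate pH 7.5, 10 mM Mg acetate, 0.01% Tween-20, 0.05% BSA; 6-point qHTS titration about 60 µM downward; luminescence read.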
NPC1 promoter act: qHTS Assay for NPC1 Promoter Activators. Huh7 NPC1 promoter luciferase reporter, 24 h. Potency, µM (series often up to 9.22 µM), for inactives: top-dose activation, actives largely listed as activators. 2.4% of 320,000 active. AID 485313, 2010; further: % of control where 0% means no effect; nearly all actives have a fitted effect of over 60% in size
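Stably transfected Huh7 (NPC1 promoter→luciferase), 1500 cells/well in Opti-MEM + 10% FBS, 2 h settle, then compound 24 h at 37 °C. Luminescence after 10 min with Amplite reagent.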
Numbers without * were called inactive; ? = inconclusive; / = no result shown; [ ] = remark or other dose. Hits are enriched below; roughly 9.4% of the tested compounds scored in any of these assays. The call rests on the fitted dose curve; in most records, active means well fitted curve in the direction sought with a large enough effect; inconclusive means small, poorly fitted or top-dose-only effect, or another doubt; inactive means no such curve, though single readings can be large; an effect the other way counts as inactive or inconclusive. Potency means the concentration at half of the fitted maximal effect.

SMILES | ELG1 repair inh | Rab9 promoter act | SMN2 splice up | ELG1 genotox | FLuc modulator | NPC1 promoter act
O=C(O)C(=O)/C(=C\c1cccc2ccccc12)c1ccc2ccccc2n1 | -14% | 7% | 7% | 7% | -1% | -2%
O=C(Nc1nc(-c2ccccc2)cs1)c1cccs1 | ? | 3.5µM* | / | 4% | 8.5µM* | ?
O=c1cnc2cnc(Oc3ccccc3)nc2n1Cc1ccc(F)cc1 | / | / | -12% | / | / | /
Cc1ccc(NC(=O)C2CCCN2S(=O)(=O)c2cccc3cccnc23)cc1C (centres undefined) | / | / | -7% | / | -10% | /
CC(=O)N1c2ccc(S(=O)(=O)NCCC(=O)NCc3ccc(Cl)cc3)cc2CC1C (centres undefined) | ? | -4% | / | -2%[9.26 µM] | -1% | -6%
Cc1nc2cc(-c3ccc(F)cc3)[nH]n2c(=O)c1C | ? | ? | / | 16µM* | 8.5µM* | 2µM*
O=C(NCc1ccco1)c1cc(-c2ccc(F)cc2)on1 | ? | 2.8µM* | 21% | ? | ? | 2.5µM*
CCOc1ccc(C(=O)Nc2ccc(NC(=O)c3ccccc3)cc2)cc1Br | 4% | -4% | -6% | 10% | 2% | -1%
COc1ccc(Br)cc1S(=O)(=O)Nc1cc(-c2cn3ccccc3n2)ccc1C | / | / | -3% | / | ? | /
O=C(O)c1cccc(N/N=C/c2sc(N3CCOCC3)nc2-c2ccccc2)c1 | ? | 2.8µM* | 17%[1.84 µM] | 15µM* | 1.2µM* | 4µM*
CCCCc1nc2c(c3c1C[C@H](C)OC3)CN(C(=O)COC)CC2 | / | / | 10%[9.22 µM] | / | / | /
C[C@@H]1CN([C@H](C)CO)C(=O)c2cc(NC(=O)Nc3ccc(C(F)(F)F)cc3)ccc2O[C@H]1CN(C)Cc1ccc(Cl)c(Cl)c1 | ? | / | / | -7% | / | /
O=c1n(Cc2ccc([N+](=O)[O-])cc2)c2ccccc2c2nc(-c3ccccc3)nn12 | / | / | / | / | -7% | /
COc1ccc(N2CCN(C(=O)c3ccc(CNS(=O)(=O)c4ccc(C)cc4)cc3)CC2)cc1 | -13% | -9% | / | -8%[9.26 µM] | 7% | -13%
COc1ccc(-n2c(SCC(=O)Nc3nnc(C)s3)nc3c([nH]c4ccccc43)c2=O)cc1 | / | / | / | / | 3% | /
Cc1ccc(Nc2nnc(-c3ccc(C)c(S(=O)(=O)N4CCOCC4)c3)c3ccccc23)c(C)c1 | / | / | 1% | / | -12% | /
C=CC[C@H](CC(=O)N(CCO)Cc1ccccc1)C(=O)N[C@@H](C)COC(=O)[C@H](CC=C)CC(=O)OC(C)(C)C | 23µM* | / | / | -6% | / | /
CN(CC(=O)Nc1ccccc1Br)C(=O)c1cc2c(s1)CCCCC2 | ? | 29% | / | ? | 11µM* | 26%
Cc1ccc(Nc2nc3ccccc3n3cnnc23)cc1C | ? | ? | / | 10% | ? | 1.1µM*
O=C1N=C(N2CCCCC2)S/C1=C\c1ccncc1 | ? | -6% | / | -6% | -9% | -4%
CCOc1ccc(NC(=O)c2cnc(N3CCCCC3)c3ccccc23)cc1 | / | / | / | / | 11µM* | /
Nc1nccc(/C=C/c2ccc(Cl)cc2)n1 | ? | 2.2µM* | / | ? | 6µM* | 1.8µM*
CC(=O)c1cccc(NC(=O)CSc2ccc(-c3ccco3)nn2)c1 | -13% | 15% | / | -13% | 24µM* | 12%
Cc1csc2nc(COC(=O)c3cccc(NC(=O)c4cccc(Cl)c4)c3)cc(=O)n12 | / | / | / | / | -5% | /
Cc1cccc(-n2cnc(C(=O)NC3CCCCCC3)c2)n1 | ? | 3.5µM* | ? | ? | 15µM* | 2.5µM*
SMILES | ELG1 repair inh | Rab9 promoter act | SMN2 splice up | ELG1 genotox | FLuc modulator | NPC1 promoter act
C=CCn1c(=NC(=O)c2cccs2)sc2cccc(OC)c21 | -8% | 14% | / | -8% | 15µM* | -1%
COc1ccccc1CNC(=O)C/C(C)=N/NC(=O)COc1ccc(C)cc1Br | -26% | -2% | 25% | -1% | -3% | -7%
O=C(N/N=C/c1ccccc1OC(F)F)C1=COCCO1 | ? | 10% | 23% | 7% | -20% | 8%
C=C(C)Cn1c(SCC(=O)Nc2cc(C)ccc2C)nc2sc3c(c2c1=O)CCCC3 | / | / | -6% | / | -20% | /
Cc1cccc2c3nc4ccccc4nc3n(C)c12 | 15% | 4.5µM* | / | 5% | 2.4µM* | 1.4µM*
Cc1ccc(-n2cc(CN3CCC(O)(c4ccccn4)CC3)c(-c3ccc(F)cc3)n2)cc1 | 18µM* | -21% | / | -6% | 17µM* | -4%
COc1ccc(-c2csc(NC(=O)COC(=O)C3=COCCO3)n2)cc1 | ? | 4µM* | 14µM* | 15% | 2% | 3.5µM*
CCOc1ccc(C(=O)N2CCc3cc(OC)c(OC)cc3C2COc2ccc3c(C)cc(=O)oc3c2)cc1OCC (centres undefined) | / | / | 14% | / | -1% | /
COc1cc(Cl)ccc1OCc1cc(C(=O)N2CCCC(OC)C2)no1 (centres undefined) | ? | 1.8µM* | / | 5.8µM* | 5.4µM* | 2µM*
Cn1cccc1-c1nc2ccc(NC(=O)c3ccc([N+](=O)[O-])cc3)cc2[nH]1 | ? | 4% | 12% | 9% | -2% | -3%
O=C(Nc1ccc(C(=O)N2CCOCC2)cc1)Nc1cccc(Cl)c1 | 8% | 30% | ? | -1% | 15µM* | ?
Cc1cccc(C(=O)Nc2cccc(OCc3cc(=O)n4c(C)csc4n3)c2)c1 | / | / | -7% | / | -2% | /
Cc1ccc(NC(=O)c2cccc(C(=O)Nc3ccc(C)c(C)c3)n2)cc1C | 1% | 10% | / | -4% | ? | 0%
CC(=O)c1ccc(NC(=S)NC(=O)/C=C/c2ccccc2)cc1 | ? | ? | / | 11% | -10% | 29%
Cc1ccc(-c2nc3ccc(Cl)cc3c(=O)n2O)cc1 | ? | -2% | / | -5% | -15% | 1%
Cc1ccc(O)c(NC(=O)c2ccco2)c1 | ? | 18% | 16µM* | 11% | 6µM* | ?
CCCn1nc(NC(=O)c2ccccn2)c2cc3cc(C)ccc3nc21 | ? | 15% | ? | 6% | 11µM* | 28%
CCn1c(SCc2ccc(C(=O)Nc3nccs3)cc2)nnc1-c1ccc(N)cc1 | ? | 0% | 15% | -5% | 17µM* | 12%
O=C(N/N=C/c1ccc(N2CCOCC2)s1)c1ccc(NS(=O)(=O)c2cccs2)cc1 | 11% | 12% | / | 1% | 27µM* | 9%
COc1ccc(C2(O)CC3CCC(C2)N3c2cc(C)nc(-c3ccccc3)n2)cc1 (centres undefined) | 18µM* | 0% | / | -7% | -13% | -1%
Cc1ccccc1Cn1c(CN2CCC(C(=O)NCCN(C)C)CC2)cc2ccccc21 | / | / | / | / | 1% | /
